# The campaign covered roughly 5,500 compounds. About 2,000 (36%) were called active. Roughly 18% stayed inconclusive and do not appear here. This is one part of the list. Values without a mark were called inactive. Rule as the data show it: active = normalized growth mostly below about 0.91 (no sharp cut-off); inconclusive = no clear call, values can overlap the other calls; inactive = mostly above about 0.92.
# Assay: chemical genetic growth profiling, strain panel (AID 1159580);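 also: tested at 20 µM; growth read once vehicle control cultures reached saturation at 30 °C; 1 = growth at the plate median or of vehicle wells; lower values mean less growth of the strain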
# Settings: growth OD
# [1] = S. cerevisiae deletion strains, locus YAL013W, strain DEP1, active compounds read low
# [2] = S. cerevisiae deletion strains, locus YBR229C, strain ROT2, active compounds read low
# [3] = S. cerevisiae deletion strains, locus YDL101C, strain DUN1, active compounds read low
# [4] = S. cerevisiae deletion strains, locus YDR150W, strain NUM1, active compounds read low
# [5] = S. cerevisiae deletion strains, locus YEL061C, strain CIN8, active compounds read low
# [6] = S. cerevisiae deletion strains, locus YGR078C, strain PAC10, active compounds read low
# [7] = S. cerevisiae deletion strains, locus YHR030C, strain SLT2, active compounds read low
# [8] = S. cerevisiae deletion strains, locus YHR087W, strain rtc3, active compounds read low
# [9] = S. cerevisiae deletion strains, locus YJR043C, strain POL32, active compounds read low
# [10] = S. cerevisiae deletion strains, locus YJR075W, strain HOC1, active compounds read low
# [11] = S. cerevisiae deletion strains, locus YLR039C, strain RIC1, active compounds read low
# [12] = S. cerevisiae deletion strains, locus YLR058C, strain SHM2 (second series), active compounds read low
# [13] = S. cerevisiae deletion strains, locus YLR085C, strain ARP6, active compounds read low
# [14] = S. cerevisiae deletion strains, locus YLR262C, strain YPT6, active compounds read low
# [15] = S. cerevisiae deletion strains, locus YML094W, strain GIM5, active compounds read low
# [16] = S. cerevisiae deletion strains, locus YMR219W, strain ESC1, active compounds read low
# [17] = S. cerevisiae deletion strains, locus YMR263W, strain SAP30, active compounds read low
# [18] = S. cerevisiae deletion strains, locus YNL153C, strain GIM3, active compounds read low
# [19] = S. cerevisiae deletion strains, locus YNL298W, strain CLA4 (second series), active compounds read low
# [20] = S. cerevisiae deletion strains, locus YNL322C, strain KRE1, active compounds read low
# [21] = S. cerevisiae deletion strains, locus YNR030W, strain Alg12, active compounds read low
# [22] = S. cerevisiae deletion strains, locus YPL055C, strain LGE1, active compounds read low
# [23] = S. cerevisiae deletion strains, locus YPL241C, strain CIN2, active compounds read low
# [24] = S. cerevisiae deletion strains, locus YPR135W, strain CTF4, active compounds read low
# [25] = S. cerevisiae strains, strain wild type, active compounds read low
# [26] = S. cerevisiae deletion strains, locus YCL061C, strain MRC1, active compounds read low
# [27] = S. cerevisiae deletion strains, locus YJL187C, strain SWE1, active compounds read low
# [28] = S. cerevisiae deletion strains, locus YOL006C, strain TOP1, active compounds read low
smiles,measurement,setting,value
Cc1ccc(Sc2nc(C)c([N+](=O)[O-])c(C)c2C#N)cc1,normalized growth,[1],0.969
same,normalized growth,[2],0.982
same,normalized growth,[3],0.997
same,normalized growth,[4],0.99
same,normalized growth,[5],0.934
same,normalized growth,[6],0.979
same,normalized growth,"S. cerevisiae deletion strains, locus YGR229C, strain SMI1, active compounds read low",0.978
same,normalized growth,[7],0.625 (active)
same,normalized growth,[8],0.975
same,normalized growth,[9],0.967
same,normalized growth,[10],0.952
same,normalized growth,"S. cerevisiae deletion strains, locus YKL190W, strain CNB1, active compounds read low",0.977
same,normalized growth,[11],0.664 (active)
same,normalized growth,[12],0.969
same,normalized growth,[13],0.883
same,normalized growth,[14],0.732 (active)
same,normalized growth,[15],1.01
same,normalized growth,[16],0.979
same,normalized growth,[17],0.97
same,normalized growth,"S. cerevisiae deletion strains, locus YMR307W, strain GAS1, active compounds read low",0.763
same,normalized growth,[18],0.994
same,normalized growth,[19],0.947
same,normalized growth,[20],0.974
same,normalized growth,[21],0.965
same,normalized growth,[22],0.963
same,normalized growth,[23],1.06
same,normalized growth,[24],0.828
same,normalized growth,[25],0.974
CC(=O)CS(=O)(=O)c1ccc(Cl)cc1,normalized growth,[1],1.02
same,normalized growth,[2],1.01
same,normalized growth,[26],1.01
same,normalized growth,[3],1.01
same,normalized growth,"S. cerevisiae deletion strains, locus YDL134C, strain PPH21, active compounds read low",1
same,normalized growth,[4],0.969
same,normalized growth,[5],1.02
same,normalized growth,[6],1
same,normalized growth,[7],1
same,normalized growth,[8],0.998
same,normalized growth,[27],0.995
same,normalized growth,[9],0.988
same,normalized growth,[10],0.995
same,normalized growth,[11],1.02
same,normalized growth,[12],1
same,normalized growth,[13],1.04
same,normalized growth,[14],1.03
same,normalized growth,[15],1.02
same,normalized growth,[16],1.01
same,normalized growth,[17],0.969
same,normalized growth,[18],0.995
same,normalized growth,[19],0.992
same,normalized growth,[20],1.01
same,normalized growth,[21],1
same,normalized growth,[28],1.01
same,normalized growth,[22],1
same,normalized growth,[23],1.02
same,normalized growth,[24],0.933
same,normalized growth,[25],1
NC(=S)CS(=O)(=O)c1ccc(C(F)(F)F)cc1,normalized growth,[1],0.977
same,normalized growth,[2],1.01
same,normalized growth,[26],1.02
same,normalized growth,[3],1.03
same,normalized growth,[4],0.998
same,normalized growth,[5],1.03
same,normalized growth,[6],1.01
same,normalized growth,[7],1.03
same,normalized growth,[8],1.01
same,normalized growth,[27],1.02
same,normalized growth,[9],1.01
same,normalized growth,[10],1.02
same,normalized growth,[11],1.09
same,normalized growth,[12],1.02
same,normalized growth,[13],1.23 [resistant] (active)
same,normalized growth,[14],1.07
same,normalized growth,[15],1.01
same,normalized growth,[16],1.02
same,normalized growth,[17],1.04
same,normalized growth,"S. cerevisiae deletion strains, locus YNL128W, strain TEP1, active compounds read low",1.03
same,normalized growth,[18],1.02
same,normalized growth,[19],1.03
same,normalized growth,[20],1
same,normalized growth,[21],0.992
same,normalized growth,[28],1.23
same,normalized growth,[22],0.952
same,normalized growth,[23],1.09
same,normalized growth,[24],0.969

# — PubChem BioAssay AID1159580 (chemical genetic matrix, 2015)
